In PubChem BioAssay (NCATS) one finds Potency, viability (% of control) and viability, % of control data, which are given here for 26 compounds.

Records with an inconclusive call do not appear. Active and inactive are the calls of the source. Calls follow the shape of the dose curve; as a rule, active = well fitted cell-killing curve with a large enough effect; inconclusive = small, poorly fitted or top-dose-only effect, or effect the other way; inactive = no such curve, though single readings can be large or run the other way.

Test [1] can be described thus: Viability qHTS for spleen associated tyrosine kinase inhibitor (SYKi) naive MV4-11 cells (AID 1963823). Also: nearly all actives have a fitted effect of over 40% in size. A digest of the protocol: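 CellTiter-Glo luminescence, 10 min room-temperature incubation, gave viability. Cells: naive MV4-11 (500/well), treated 72 hr at 37 C, 5% CO2.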
Test [2] in a line: Viability qHTS for spleen associated tyrosine kinase inhibitor (SYKi) drug resistant MV4-11 cells (AID 1963824). Also: nearly all actives have a fitted effect of over 35% in size. The procedure, abridged:
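CellTiter-Glo luminescence, read 10 min after reagent addition, reports viability after a 72 hr compound exposure. Cells are an MV4-11 line made resistant to SYK inhibition, seeded at 500 per well onto compound-containing plates.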
(qHTS replaces the single test concentration by a dilution series.)
Potency is read from the fitted curve at half-maximal effect.

On to `CC12CC(O)C(O)C=C1c1cc(O)cc(O)c1C(=O)O2` (configuration not stated), for which the Potency entry in test [1] and in test [2] was “inactive” in each case.

For `CS(=O)(=O)N(CC(=O)NCC1CC1)c1cc(C(F)(F)F)ccc1Cl`, the Potency result in test [1] and in test [2] was “inactive” in each case.

In the case of `CN1CCN(Cc2ccc(NC(=O)Cc3ccc(Oc4cc(NC(=O)C5CC5)ncn4)cc3)cc2C(F)(F)F)CC1`, the Potency result in test [1] and in test [2] was “inactive” each time.

On to `C/C1=C\CCC2=CC(OC2=O)C(C)(C)/C=C/C1=O` (configuration not stated), for which the Potency in test [1] is 4.61 µM (active); in test [2], 2.31 µM (active).

Turning to `CCC(C)CC(=O)OC1C(=O)C(CO)=CC(O)C1C(C)C` (configuration not stated), the Potency in test [1] and in test [2] was 2.59 µM (active) in each case.

For the compound `CC1=CC(=O)CC(C)(C)C1/C=C/C(C)O[C@@H]1O[C@H](CO)[C@@H](O)[C@H](O)[C@H]1O[C@@H]1OC[C@](O)(CO)[C@H]1O` (some centres not stated), the Potency entry in test [1] and in test [2] was “inactive” throughout.

On to `CC1(C)CC[C@]2(C(=O)O[C@@H]3O[C@H](CO[C@@H]4O[C@H](CO)[C@@H](O)[C@H](O)[C@H]4O[C@@H]4O[C@H](CO)[C@H](O)[C@H](O)[C@H]4O)[C@@H](O)[C@H](O[C@@H]4O[C@H](CO)[C@@H](O)[C@H](O)[C@H]4O)[C@H]3O)CC[C@]3(C)C(=CCC4[C@@]5(C)CC[C@H](O[C@@H]6OC[C@@H](O)[C@H](O)[C@H]6O)[C@@](C)(C(=O)O)C5CC[C@]43C)[C@@H]2C1` (some centres not stated), for which the viability (% of control) in test [1] is 76.7% [at 9.25 µM] (inactive). Also, the viability, % of control in test [2] was 74.7% [at 9.25 µM] (inactive).

Take `CCC[C@@H]1C[C@@H](C(=O)N[C@@H]([C@H]2O[C@H](SC)[C@H](OP(=O)(O)O)[C@@H](O)[C@H]2O)[C@H](C)Cl)N(C)C1`: the Potency result in test [1] and in test [2] was “inactive” throughout.

For the compound `NC(=O)[C@H](O[C@@H]1O[C@H](CO)[C@@H](O)[C@H](O)[C@H]1O)c1ccccc1`, the Potency result in test [1] and in test [2] was “inactive” each time.

Consider `C=C1C(O)CC2C(C(=O)O)=COC(O[C@@H]3O[C@H](COC(=O)c4ccc(O)cc4)[C@@H](O)[C@H](O)[C@H]3O)C12` (some centres not stated), for which the Potency result in test [1] and in test [2] was “inactive” throughout.

As to `O=C(OC[C@H]1O[C@H](O[C@]2(CO)O[C@H](CO)[C@@H](O)[C@@H]2O)[C@H](O)[C@@H](O)[C@@H]1O)c1ccc(O)cc1`, the Potency result in test [1] and in test [2] was “inactive” in each case.

As for `C/C(=C\CCC(C)C1CC(O)C2(C)C3CCC4C(C)(C)C(OC5OCC(O)C(O)C5O)CCC45CC35CC(O)C12C)C(=O)O` (configuration not stated), the Potency entry in test [1] and in test [2] was “inactive” in each case.

On to `COc1cc2c(cc1O)CC(O)(CO)C(CO)C2c1ccc(OC2OC(CO)C(O)C(O)C2O)c(OC)c1` (configuration not stated), for which the Potency entry in test [1] and in test [2] was “inactive” throughout.

On to `CCN1CCN(c2ccc(Nc3ccc(-c4ccc(C(N)=O)cc4)n4ncnc34)cc2)CC1`, for which the Potency is 0.517 µM (active) in test [1] and 0.651 µM (active) in test [2].

Turning to `NC(=O)[C@H](Cc1ccccc1)NC(=O)[C@H](CCCN=C(N)N)NC(=O)C12CC3CC(CC(C3)C1)C2`, the viability (% of control) in test [1] is 88.8% [at 9.25 µM] (inactive). Besides, in test [2], the viability, % of control was 78% [at 9.25 µM] (inactive).

As for `COc1cc(/C=C/C(=O)O[C@H]2C[C@@H]3C(C(=O)O)=CO[C@@H](O[C@@H]4O[C@H](CO)[C@@H](O)[C@H](O)[C@H]4O)[C@@H]3[C@H]2C)ccc1O`, the Potency entry in test [1] and in test [2] was “inactive” in each case.

With `CC(NC(=O)CC(=O)O)C(=O)Nc1ccccc1C(N)=O` (configuration not stated), the Potency entry in test [1] and in test [2] was “inactive” each time.

As to `Cc1cc(CN)cc(C)c1NC(=O)c1ccc(-c2cc(Cl)ccc2Cl)o1`, the figures for the Potency in test [1] and in test [2] were 6.51 µM (active) and 9.2 µM (active), respectively.

On to `CCCCC1CCN(CCCC(=O)c2ccccc2C)CC1`, for which the Potency in test [1] is 16.4 µM (active); in test [2] it was 13 µM (active).

With `O=C(c1c2ccccc2cc2ccccc12)N1CCC(N2CCC[C@@H](C(=O)N3CCOCC3)C2)CC1`, the Potency entry in test [1] is “inactive”. In test [2], the Potency was 16.4 µM (active).

Consider `CC1=C2C(=O)C=C(CO[C@@H]3O[C@H](CO)[C@@H](O)[C@H](O)[C@H]3O)[C@@H]2[C@H]2OC(=O)[C@H](C)[C@@H]2[C@@H](O)C1`, for which the Potency entry in test [1] and in test [2] was “inactive” in each case.

Turning to `C=C1CCC[C@]2(C)CC[C@@H](C(=C)C(=O)O)[C@H](O)[C@@H]12`, the Potency entry in test [1] and in test [2] was “inactive” each time.

Regarding `COC(=O)C[C@H]1C(C)(C)[C@H](OC(=O)C(C)C)[C@@]2(O)C(=O)[C@]1(C)C1CC[C@]3(C)C(CC(=O)O[C@H]3c3ccoc3)[C@]13O[C@@H]32` (some centres not stated), the Potency entry in test [1] and in test [2] was “inactive” throughout.

For the compound `CC(C)c1cc2c(c(O)c1O)[C@@]13CCCC(C)(C)C1[C@@H](O)[C@@H]2OC3=O` (some centres not stated), the Potency is 4.53 µM (active) in test [1] and 10.1 µM (active) in test [2].

Consider `COc1ccc2cc(C(C)C(=O)Oc3ccc(C(N)=S)cc3)ccc2c1` (configuration not stated), for which the Potency entry in test [1] and in test [2] was “inactive” throughout.

For `CC(CO)C1CCC2(C)CC3C(CO)CC(O)C3C(C)(O)C/C=C/12` (configuration not stated), the Potency entry in test [1] and in test [2] was “inactive” throughout.
